DT40 TDP1 CPT – growth inhibition of DT40 Tdp1-/-;hTDP1 cells with camptothecin (screen for TDP1 inhibitors); AID 686979; actives 12% (n = 420,000); Potency, µM (series often up to 46.2 µM), without a hit: top-dose activity change, negative = growth inhibition, actives largely listed as inhibitors; chicken DT40 Tdp1-/-;hTDP1 cells + 20 nM CPT, ATP luminescence, 48 h; further: potency means the concentration at half of the fitted maximal effect; nearly all actives have a fitted effect of over 55% in size
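Chicken DT40 Tdp1-/- cells complemented with human TDP1, 400 cells/well, exposed to compounds plus 20 nM camptothecin for at least 48 h at 37 C; viability read as ATP content by CellTiter-Glo luminescence.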
IL1B secr inh – blocks inflammasome-driven IL-1 beta release. activity change, % at 57.5 µM. THP-1 LPS/ATP IL-1B secretion, AlphaLISA, 16 h; stronger effect = lower value. actives 4.7% (n = 360,000); in the data active means activity change below about -50%; inconclusive means mostly about -30% to -49%
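Secreted IL-1B measured by AlphaLISA bead assay after 16 h compound exposure of THP-1 cells; compounds (final up to 57.5 uM) added 1 h before LPS (250 ng/mL) and ATP (1.25 mM) stimulation; lower signal means less secretion.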
TDP1 cell noCPT – qHTS for Inhibitors of human tyrosyl-DNA phosphodiesterase 1 (TDP1): qHTS in cells in absence of CPT | DT40 Tdp1-/- hTDP1 cells, no CPT, ATP luminescence, 48 h | Potency, µM (titrated, usually from 46.2 µM), for inactives: at the highest dose activity change, negative = growth inhibition, hits mostly inhibitors | actives 15% (n = 420,000); further: potency means the concentration at half of the fitted maximal effect; nearly all actives have a fitted effect of over 55% in size
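Luminescent ATP content (CellTiter-Glo) served as the growth readout. Knockout chicken DT40 cells expressing human TDP1 were exposed to compounds without camptothecin for a minimum 48 hr at 37 °C.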
HT1080 IDH1KD tx – kills HT-1080 cells with IDH1 knockdown | Potency, µM (highest dose often 46.1 µM), for the others: at the highest dose activity, negative = toxicity, actives largely listed as cytotoxic | HT-1080 IDH1 knockdown viability, ATP luminescence, 48 h | actives 2% (n = 360,000);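 further: potency means the concentration at half of the fitted maximal effect; 0% = DMSO wells and -100% = cell-free medium wells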
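Cytotoxicity counter-line: IDH1KD HT-1080, 48 h, CellTiter-Glo. Curves classed by r2, magnitude and activity.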
HT1080-NT tox – kills 2HG-producing HT-1080-NT fibrosarcoma cells; HT-1080-NT fibrosarcoma viability, CellTiter-Glo ATP luminescence, 48 h; AID 686970; Potency, µM (titrated, usually from 46.1 µM), without a hit: at the highest dose activity, negative = less viability, most hits filed as cytotoxic; actives 1.6% (n = 360,000);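 further: NT is the 2HG producing partner of a matched IDH1 knockdown line; potency means the concentration at half of the fitted maximal effect; 0% = DMSO-treated cells and -100% = media-only wells without cells; nearly all actives have a fitted effect of over 55% in size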
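Fibrosarcoma NT cells, 750 per well in 5% FBS RPMI, were exposed to compound for 48 hours. Viability: CellTiter-Glo luminescence.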
An asterisk follows results filed as active; ? = inconclusive; / = not tested or not shown; [ ] = dose if it differs, or a comment. Rows were chosen to be rich in hits. Some 19% of all compounds tested hit in one or more screens of this group. Unless noted, the call rests on the fitted dose curve; in most records, active means well fitted curve in the direction sought with a large enough effect; inconclusive means small, poorly fitted or top-dose-only effect, or another doubt; inactive means no such curve, though single readings can be large; an effect the other way counts as inactive or inconclusive. Unless noted, on the % scale 0 is the no-effect control and ±100 the full control effect.

SMILES	DT40 TDP1 CPT	IL1B secr inh	TDP1 cell noCPT	HT1080 IDH1KD tx	HT1080-NT tox
CS(=O)(=O)N1CCC2(CC1)CN(Cc1ccc(C#N)cc1)C2	11.3%	/	-11.4%	/	/
CCn1c(CN2CCCCC2)nc2cc(NC(=O)c3ccc([N+](=O)[O-])cc3)ccc21	9.2µM*	/	9.2µM*	/	/
CC1=C(CC(=O)O)c2cc(F)ccc2C1=Cc1ccc(S(C)(=O)=O)cc1	-25.7%	12.4	?	0.1%	0.3%
CC(=O)c1ccc(OCCCC(=O)Nc2cccc(-c3nn[nH]n3)c2)cc1	5.8%	2.3	-12.3%	-2.2%	-26.6%
Cc1ccc(S(=O)(=O)N2CCCCC2C(=O)N(C)c2ccccc2)cc1 (stereo unspecified)	16.4µM*	23.9	14.6µM*	-0.3%	-11.8%
CCCCNC(=O)/C(=C\c1ccc([N+](=O)[O-])o1)NC(=O)c1ccccc1	16.4µM*	24.7	?	0.0%	-12.1%
Cc1ccc(-c2[nH]ncc2/C=N/n2c(COc3ccccc3)nc3ccccc3c2=O)cc1	?	-91.8*	?	?	?
Cc1ccn2c(Cc3ccccc3)c(-c3ccccc3)nc2c1	18.4µM*	38.6	18.4µM*	5.7%	2.5%
Cc1cc(C)nc(SC2CC(=O)N(c3ccc(C)c(C)c3)C2=O)n1 (stereo unspecified)	?	63.6	14.6µM*	16.4µM*	?
CCN(CCCNC(=O)C1CCCN(S(=O)(=O)CC)C1)c1cccc(C)c1 (stereo unspecified)	23.1µM*	4.7	14.6µM*	-4.4%	1.9%
CCOCCCNC(=S)Nc1cc(OCC)c(NC(=O)c2ccco2)cc1OCC	-1.6%	8.4	-20.4%	3.0%	15.1%
CS(=O)(=O)N1CCN(c2ccc(C(=O)N3CCOCC3)cc2[N+](=O)[O-])CC1	-5.3%	-1.3	-19.2%	-13.6%	-5.6%
CC(=O)N1c2ccc(S(=O)(=O)N(C)Cc3ccccc3)cc2CC1C (stereo unspecified)	-19.9%	-15.1	20.6µM*	7.8%	14.5%
CCOC(=O)c1c(NC(=O)c2ccccc2Br)sc2c1CCc1ccccc1-2	?	6.0	18.4µM*	1.3%	3.7%
CS(=O)(=O)N(CC(=O)N1CCOCC1)c1cccc(F)c1	9.8%	2.3	10.3%	20.4%	9.1%
CN(C)S(=O)(=O)N1CCC(n2nccc2NC(=O)CCCc2ccccc2)CC1	-26.7%	-1.9	-8.5%	-0.2%	-0.2%
NC(=O)N/N=C/c1ccccc1OC(=O)c1cc2ccccc2oc1=O	15.1%	-13.9	-22.9%	0.0%	-3.2%
CCOc1ccc(CCNC(=O)c2c(C)oc3ncn(CC(C)C)c(=O)c23)cc1OCC	-27.6%	/	?	/	/
COc1ccccc1Cc1c(-c2ccc(C)cc2)nc2c(C)cc(Br)cn12	20.6µM*	41.6	20.6µM*	?	?
COc1ccc(C(=O)Nc2cc([N+](=O)[O-])ccc2N2CCN(C)CC2)cc1	11.2µM*	-0.6	?	-17.1%	2.0%
CCC1C(=O)NCCN1Cc1ccc2c(c1)CN(Cc1ccc(OC)cc1OC)CCO2 (stereo unspecified)	15.3%[9.04 µM]	/	?	/	/
Cc1ccc2[nH]c(O)c(N=NC(N)=S)c2c1	?	?	-3.3%	12.9%	12.6%
CCN(CC)C(=O)NC(c1ccc(C)c(F)c1)C(Cl)(Cl)Cl (stereo unspecified)	16.4µM*	-3.8	16.4µM*	-4.6%	-1.5%
Cc1ccccc1CC(=O)c1ccc(O)c(C)c1O	-21.3%	-55.0*	?	?	?
COc1cc(NC(=O)Nc2nc(C(N)C(C)C)cs2)cc(OC)c1OC (stereo unspecified)	?	-5.2	?	?	16.4µM*
SMILES	DT40 TDP1 CPT	IL1B secr inh	TDP1 cell noCPT	HT1080 IDH1KD tx	HT1080-NT tox
CCN1CCN(c2ccccc2NC(=O)c2ccc(-n3cccn3)cc2)CC1	?	?	-16.0%	-3.6%	-5.7%
COCCNC(=O)CN1C(=O)NC2(CCOc3ccccc32)C1=O (stereo unspecified)	-6.7%	-6.8	0.2%	-3.9%	-1.4%
CCCCNC(=O)CCSc1nc(-c2ccc3c(c2)OCO3)cc(C(F)(F)F)n1	-13.4%	/	-12.9%	/	/
CC(C)(C)c1ccc(-c2nc3c(C#N)c(-c4ccc5c(c4)OCO5)ccn3n2)cc1	18.4µM*	40.8	13µM*	0.6%	-1.4%
CCCCCCCCCC[n+]1cccc2cc(Cl)ccc21	1.26µM*	/	1.26µM*	/	/
COc1cccc(C(C)(O)c2nc(-c3ccc(C)c(C)c3)cs2)c1 (stereo unspecified)	?	16.8	?	?	-27.7%
O=C(O)C1CCCN(S(=O)(=O)c2cccs2)C1 (stereo unspecified)	2.6%	-0.9	-0.6%	12.1%	2.2%
CCC1CCCCN1C(=O)/C=C/c1ccc2c(c1)OCO2 (stereo unspecified)	9.5%	-20.1	14.3%	11.4%	7.9%
CCN(Cc1ccc(C#CCCO)cc1)CC1CCCN(CCc2cccc(OC)c2)C1 (stereo unspecified)	?	-5.9	20.6µM*	-8.6%	-19.5%
c1cnc(N2CCN(Cc3c[nH]c4ccccc34)CC2)nc1	1.84µM*	?	2.06µM*	?	-18.6%
CCOC(=O)c1c(NC(=O)C2c3ccccc3Oc3ccccc32)sc(C)c1CC	11.6%	/	-5.7%	/	/
CN(C)CCNc1oc(-c2ccc(COc3ccc(Cl)cc3)o2)nc1C#N	16.4µM*	/	8.2µM*	/	/
O=C(CN1C(=O)NC2(CCCCCCC2)C1=O)Nc1ccc(Cl)cc1	13µM*	16.7	14.6µM*	?	?
COC(=O)c1sc2cccc(F)c2c1S(=O)(=O)Nc1cc(OC)cc(OC)c1	6.3%	/	3.7%	/	/
CCN(CC)S(=O)(=O)c1ccc(OC)c(NC(=O)C(C)Oc2ccc3c(C)cc(=O)oc3c2)c1 (stereo unspecified)	?	3.2	18.4µM*	-16.7%	-8.8%
COc1ccc2c(c1)OC[C@H]1[C@H]2N2C(=O)c3ccc(F)cc3NC(=O)[C@@]2(C)[C@H]1c1ccccc1	18.4µM*	-54.3*	23.1µM*	?	?
CCOC(=O)[C@@H]1[C@H]2COc3ccc(Br)cc3[C@@H]2N2C(=O)N(c3cccc(F)c3)C(=O)[C@@]12C	25.9µM*	10.0	18.4µM*	-4.2%	-1.1%
O=C(c1ccccc1F)N1CCN(c2ccc([N+](=O)[O-])c3cccnc23)CC1	-25.4%	?	?	2.3%	-9.7%
COC(=O)CCC(=O)N(CCN(Cc1ccccc1)C(=O)CCC(=O)OC)Cc1ccccc1	?	48.5	-11.5%	9.2%	?
COCCCNc1nc2cc(OC)c(OC)cc2c2nc(-c3ccccc3)nn12	14.6µM*	-4.1	7.31µM*	7.9%	3.3%
Cc1ccc2c(c1)C(=O)N1c3cc(C)c(C)cc3NC(=O)C1C(=O)N2 (stereo unspecified)	-12.5%	1.0	3.9%	2.9%	?
Cc1sc2ncnc(N3CCC(C(=O)Nc4ccccc4C(C)(C)C)CC3)c2c1C	20.6µM*	-8.9	13µM*	-21.6%	-3.4%
